# Structures can show the parent of a compound that is named as a salt.
# Columns and labels:
# [1] = target: IKZF1 (dCK*-IKZF1 fusion in HEK293FT) (UniProt Q13422); assay: inhibition of IKZF1 HTRF signal (DMSO = 0%, pomalidomide 10 uM = 100%); higher = lower IKZF1 protein level; settings: compound concentration: 5 uM, overnight (~20 h)
# Method in brief: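 Percent inhibition of IKZF1 signal was calculated per plate with vehicle and a reference degrader as anchors. The anchors were 0% for vehicle and 100% for the degrader, applied to background-subtracted 665/620 nm time-resolved FRET ratios from a commercial HTRF total-IKZF1 kit. Signal came from HEK293FT cells stably expressing an IKZF1 fusion, treated overnight at 37 °C with 5 μM compound in single wells of 384-well plates.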
# HEK293FT dCK*-only = assay: relative growth in counter assay (no AraC = 100%, AraC + DMSO = 0%); higher = more growth rescue independent of IKZF1; settings: compound concentration: 5 uM; AraC concentration: 0.3 uM; overnight pretreatment + 4 days AraC
# Method in brief: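 Nuclei were counted by imaging after Hoechst 33342 staining on day 5, in HEK293FT cells (300/well, 384-well) expressing only an engineered kinase construct. Compound at 5 μM went in 2 h after seeding, followed after overnight at 37 °C by a nucleoside suicide substrate at 0.3 μM plus medium for 4 days. Per plate, wells lacking suicide substrate defined 100% and those with substrate plus vehicle defined 0%.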
# HEK293FT dCK*-IKZF1 = assay: relative growth recovery (pomalidomide 10 uM = 100%, DMSO = 0%); higher = more growth rescue (IKZF1 fusion degradation); settings: compound concentration: 5 uM; AraC concentration: 0.3 uM; overnight pretreatment + 4 days AraC
# Method in brief: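 Means of duplicates from different days are given for growth recovery, normalised per plate against a reference degrader and vehicle. The reference degrader set the 100% level and vehicle the 0% level. HEK293FT cells stably expressing a deoxycytidine kinase–IKZF1 fusion (300/well, 384-well) received 5 μM compound 2 h after seeding and, after overnight at 37 °C, 0.3 μM of a nucleoside suicide substrate plus medium for 4 days. Nuclei stained with Hoechst 33342 were then counted by whole-well imaging on day 5.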
# IKZF1 (dCK*-IKZF1 fusion in HEK293FT), sequence (Q13422 whole entry, looked up, the tested form may be a part): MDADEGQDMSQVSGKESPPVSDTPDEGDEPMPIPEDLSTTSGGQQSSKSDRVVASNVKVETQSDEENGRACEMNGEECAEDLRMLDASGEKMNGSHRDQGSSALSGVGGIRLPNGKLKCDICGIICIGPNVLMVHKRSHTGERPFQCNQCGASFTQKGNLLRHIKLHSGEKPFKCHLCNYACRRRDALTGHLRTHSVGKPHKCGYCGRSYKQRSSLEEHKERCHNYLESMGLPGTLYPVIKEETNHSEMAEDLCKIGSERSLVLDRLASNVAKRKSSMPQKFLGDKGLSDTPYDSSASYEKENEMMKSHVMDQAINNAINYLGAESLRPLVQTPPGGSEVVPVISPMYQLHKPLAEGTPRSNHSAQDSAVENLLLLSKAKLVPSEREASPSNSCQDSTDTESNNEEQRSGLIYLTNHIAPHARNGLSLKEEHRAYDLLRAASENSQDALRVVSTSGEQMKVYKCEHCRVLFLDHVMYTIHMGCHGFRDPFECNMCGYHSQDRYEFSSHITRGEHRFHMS
SMILES,inhibition of IKZF1 HTRF signal [1] [%],relative growth in counter assay (HEK293FT dCK*-only) [%],relative growth recovery (HEK293FT dCK*-IKZF1) [%]
COc1cc(N2CCC(N3CCN(C(=O)CNc4cccc5c4C(=O)N(C4CCC(=O)NC4=O)C5=O)CC3)CC2)ccc1Nc1ncc(Cl)c(Nc2ccccc2P(C)(C)=O)n1 (centres undefined),111,-29.6,-0.385
CCN(CC)CCCC(C)Nc1ccnc2cc(Cl)ccc12 (centres undefined),-24.3,-29.9,-9.51
CN1CCCC1CCOC(C)(c1ccccc1)c1ccc(Cl)cc1 (centres undefined) [Clemastine fumarate],11,6.63,5.08
COC(=O)c1c(C)[nH]c(C)c1C(=O)c1ccccc1Cc1ccccc1,-37.4,36.9,66.8
COc1ccccc1NC(=O)OCC1CCN(C(=O)OC(C)(C)C)CC1,-21.9,-0.54,0.27
C[C@H]1NCc2cc(-c3ccc4c(=O)c(C(=O)O)cn(C5CC5)c4c3OC(F)F)ccc21 [Garenoxacin (Mesylate hydrate)],-29,-3.04,-1.59
CCCCC/N=c1/ccn(Cc2ccccc2)c2ccccc12,-21.7,-2.74,-2.79
C(=C\c1ccccc1)/CN1CCN(C(c2ccccc2)c2ccccc2)CC1,-25.9,-3.15,1.06
Cc1ncsc1-c1ccc(CNC(=O)[C@@H]2C[C@@H](O)CN2C(=O)[C@@H](NC(=O)COCCOCCOc2ccc(-c3ccc4ncnc(Nc5ccc(OCc6cccc(F)c6)c(Cl)c5)c4c3)cc2)C(C)(C)C)cc1,6.76,49.6,19.7
O=C(Nc1cc(C(F)(F)F)cc(C(F)(F)F)c1)Nc1c(Br)cc(Br)cc1-c1nnn[nH]1,-17,-2.42,-4.01
CN(C)c1ccc2c(c1)Sc1cc(N(C)C)ccc1N2.CS(=O)(=O)O [Leucomethylene blue (Mesylate)],-24.1,-19.7,-10.3
C/C(=N/Nc1nnc2c(n1)[nH]c1c(C)cccc12)c1ccccn1,45.9,-33,-12.6
CCCCCCc1ccc(O)cc1O,-30.8,4.87,2.99
Oc1c(I)cc(I)c2cccnc12,-30.6,-11.2,-3.46
COC(=O)C1=C(C)NC(C)=C(C(=O)OC)C1c1ccccc1[N+](=O)[O-],-23.7,-4.16,-3.38
CO[C@H]1/C=C/O[C@@]2(C)Oc3c(C)c(O)c4c(O)c(c(/C=N/N5CCN(C)CC5)c(O)c4c3C2=O)NC(=O)/C(C)=C\C=C\[C@H](C)[C@H](O)[C@@H](C)[C@@H](O)[C@@H](C)[C@H](OC(C)=O)[C@@H]1C,33.6,12.9,-2.5
Clc1ccc(COC(Cn2ccnc2)c2ccc(Cl)cc2Cl)cc1 (centres undefined),-29.1,1.65,0.49
CN1CCCC(CC2c3ccccc3Sc3ccccc32)C1 (centres undefined) [metixene],-23.4,2.04,1.64
CC[C@]1(O)C[C@H]2C[N@@](CCc3c([nH]c4ccccc34)[C@@](C(=O)OC)(c3cc4c(cc3OC)N(C=O)[C@H]3[C@@](O)(C(=O)OC)[C@H](OC(C)=O)[C@]5(CC)C=CCN6CC[C@]43[C@@H]65)C2)C1 [Vincristine (sulfate)],-10.4,-34.5,-11.7
NCCNc1ccc(NCCN)c2c1C(=O)c1ccncc1C2=O.O=C(O)/C=C\C(=O)O.O=C(O)/C=C\C(=O)O [Pixantrone (dimaleate)],-28.2,-13,-1.7
C=C1/C(=C\C=C2/CCC[C@]3(C)[C@@H]([C@H](C)/C=C/C=C/C(O)(CC)CC)CC[C@@H]23)C[C@@H](O)C[C@@H]1O [Seocalcitol],-23.4,14.2,6.88

SMILES,inhibition of IKZF1 HTRF signal [1] [%],relative growth in counter assay (HEK293FT dCK*-only) [%],relative growth recovery (HEK293FT dCK*-IKZF1) [%]
COc1ccc(CN2CCN(C(c3ccc(F)cc3)c3ccc(F)cc3)CC2)c(OC)c1OC,-50.6,1.19,0.625
CC(C)c1ccc(NC(=O)Cn2cnc3c2c(=O)n(C)c(=O)n3C)cc1,12.2,-3.63,-1.03
O=C(OC)C1=C(C)NC(C)=C([N+]([O-])=O)[C@H]1[C@]2=CC=CC=C2C(F)(F)F,-26.8,0.45,-0.325
CN(C)C(=O)C(CCN1CCC(O)(c2ccc(Cl)cc2)CC1)(c1ccccc1)c1ccccc1,-14.4,0.63,-0.755
Cc1c(-c2ccccc2F)[nH]c(N)c1C#N,-50.1,0.99,0.445
CC[n+]1c(-c2ccccc2)c2cc(N)ccc2c2ccc(N)cc21,39.8,-32.8,-12.2
COC(=O)Nc1ccc(-c2nc(N3CCOCC3)c3cnn(C4CCN(Cc5cccnc5)CC4)c3n2)cc1,-7.75,-33,-12.9
O=c1[nH]c(=O)n([C@H]2C[C@H](O)[C@@H](CO)O2)cc1F,-24.3,-31.1,-9.89
COc1cc(C(=O)NS(=O)(=O)c2ccccc2C)ccc1Cc1cn(C)c2ccc(NC(=O)OC3CCCC3)cc12 [Zafirlukast (Accolate)],-6.19,0.38,0.805
Cc1cc(N2CCCCC2)nc2ccccc12,-32,-2.77,-1.01
Nc1ncn([C@@H]2O[C@H](CO)C(O)C2O)c(=O)n1 (some centres undefined) [Azacitidine],-5.73,4.37,-3.45
Cc1ccc(/C=C2\CNC/C(=C\c3ccc(C)cc3)C2=O)cc1,-70,-34.5,-12.6
O=C(O)c1ccc(S(=O)(=O)N(Cc2ccc(OC(F)(F)F)cc2)c2ncc(C(F)(F)F)cc2Cl)cc1,-23.7,5.77,2.16
CCSc1ccc2c(c1)N(CCCN1CCN(C)CC1)c1ccccc1S2 [thiethylperazine],24.1,-4.22,1.55
Cc1cc(C)nc(NS(=O)(=O)c2ccc(NC(=S)NC(=O)COc3ccc(Br)cc3Cl)cc2)n1,-36.5,0.75,1.03
COCCOC(=O)C1=C(C)NC(C)=C(C(=O)OC/C=C/c2ccccc2)C1c1cccc([N+](=O)[O-])c1 (centres undefined) [cilnidipine],-8.24,-4.05,-0.035
O=C(NCCO[N+](=O)[O-])c1cccnc1,-26.3,-5.9,-1.74
COCC(=O)O[C@]1(CCN(C)CCCc2nc3ccccc3[nH]2)CCc2cc(F)ccc2[C@@H]1C(C)C [mibefradil],-3.89,-13.3,-3.87
O=C(CSc1nnc2c(n1)[nH]c1ccccc12)Nc1ccc(Cl)cn1,4.2,-5.82,1.11
C[C@H]1[C@H](OC(=O)CCC(=O)O)O[C@@H]2O[C@@]3(C)CC[C@H]4[C@H](C)CC[C@@H]1[C@@]24OO3,37.4,-30,-9.71
Nc1nc(N)c2nc(-c3cccc(O)c3)cnc2n1,28.6,-10.5,-2.13

SMILES,inhibition of IKZF1 HTRF signal [1] [%],relative growth in counter assay (HEK293FT dCK*-only) [%],relative growth recovery (HEK293FT dCK*-IKZF1) [%]
Oc1c(Cl)cc(Cl)c(Cl)c1Cc1c(O)c(Cl)cc(Cl)c1Cl,-36,-1.16,0.025
Oc1c(I)cc(Cl)c2cccnc12,-2.15,-3.3,-3.28
O=C1c2c(O)cccc2Cc2cccc(O)c21,14,-0.62,-0.185
O=C(Nc1ccc(S(=O)(=O)C(F)(F)F)cc1)C1=CCN(c2ncccc2C(F)(F)F)CC1,-40.9,62.2,53.1
Cc1cc(Nc2ncc(Cl)c(Nc3ccccc3S(=O)(=O)C(C)C)n2)c(OC(C)C)cc1C1CCN(CC(=O)NCCOCCOCCOCCOCCOCCNc2cccc3c2C(=O)N(C2CCC(=O)NC2=O)C3=O)CC1 (centres undefined),54.5,6.9,64.6
CCOC(=O)Nc1nc2ccccc2[nH]1,-22.3,2.38,-1.88
CC1(C)Oc2ccc(C#N)cc2[C@H](N(Cc2ncc[nH]2)c2ccc(Cl)cc2)[C@H]1O,-30.7,-4.85,1.01
CO[C@H]1CC[C@H](N2C(=O)CNc3ncc(-c4ccc(C(C)(C)O)nc4)nc32)CC1,-19.1,-9.67,-7.24
COc1ccc(Cl)cc1C(=O)NCCc1ccc(C(=O)O)cc1 [meglitinide],-37.6,-0.23,-1.25
COc1cc2c(cc1OC)[C@@H]1Cc3ccc(OC)c(OC)c3CN1CC2 [Rotundine],14.2,-31.5,-10.7
COC(=O)Nc1nc2cc(C(=O)c3ccc(F)cc3)ccc2[nH]1,-13.6,-8,-4.8
COc1cc(N2CCN(CCOCCOCCNC(=O)CNc3cccc4c3C(=O)N(C3CCC(=O)NC3=O)C4=O)CC2)ccc1Nc1ncc(Cl)c(Nc2ccccc2S(=O)(=O)C(C)C)n1 (centres undefined),34.1,-27.8,-4.32
C=C1/C(=C\C=C2/CCC[C@]3(C)[C@@H]([C@H](C)CCCC(C)(C)O)CC[C@@H]23)C[C@@H](O)C[C@@H]1O [Calcitriol (Rocaltrol)],7.56,31.2,4.81
CC[C@@]1(O)C(=O)OCc2c1cc1n(c2=O)Cc2cc3c(CN(C)C)c(O)ccc3nc2-1 [Topotecan HCl],54.2,-34.6,-13.3
NC(=O)C(c1ccccc1)(c1ccc(F)cc1)c1ccc(F)cc1 [Senicapoc],-28.5,2.14,-0.855
CC(CN(C)C)CN1c2ccccc2Sc2ccccc21 (centres undefined),-50.1,1.07,-2.14
Cc1cccc(CCN2CCC(C(=O)c3ccc(NS(C)(=O)=O)cc3)CC2)n1,-18.6,-7.85,-0.45
COc1ccc(CCCOC(Cn2ccnc2)c2ccc(OC)cc2)cc1 (centres undefined),-18.7,-32.6,-9.78
NC(=O)c1nnn(Cc2cc(Cl)c(C(=O)c3ccc(Cl)cc3)c(Cl)c2)c1N [carboxyamidotriazole],-49.1,-4.77,-2.6
CC[N+](C)(CC)CCC[n+]1c(-c2ccccc2)c2cc(N)ccc2c2ccc(N)cc21 [propidium-iodide],58.8,-10.7,-3.16
CCOC(=O)Nc1ccc2c(c1)N(C(=O)CN(C)C)c1ccccc1CC2 [Tiracizine],1.99,0.34,-0.145
